Results filed as inconclusive are left out. Where a call stands in place of a potency, no number is given. Activity calls are given as the source filed them. Unless noted, the call rests on the fitted dose curve; in most records, active means well fitted curve in the direction sought with a large enough effect; inconclusive means small, poorly fitted or top-dose-only effect, or another doubt; inactive means no such curve, though single readings can be large; an effect the other way counts as inactive or inconclusive.
Columns and labels:
[1] = target: Cytochrome P450 3A4 (Homo sapiens) (UniProt P08684); assay: qHTS Assay for Inhibitors and Substrates of Cytochrome P450 3A4 (AID 884); further: nearly all actives have a fitted effect of over 50% in size; further: potency means the concentration at half of the fitted maximal effect
Cytochrome P450 3A4 (Homo sapiens), sequence (P08684 whole entry, looked up): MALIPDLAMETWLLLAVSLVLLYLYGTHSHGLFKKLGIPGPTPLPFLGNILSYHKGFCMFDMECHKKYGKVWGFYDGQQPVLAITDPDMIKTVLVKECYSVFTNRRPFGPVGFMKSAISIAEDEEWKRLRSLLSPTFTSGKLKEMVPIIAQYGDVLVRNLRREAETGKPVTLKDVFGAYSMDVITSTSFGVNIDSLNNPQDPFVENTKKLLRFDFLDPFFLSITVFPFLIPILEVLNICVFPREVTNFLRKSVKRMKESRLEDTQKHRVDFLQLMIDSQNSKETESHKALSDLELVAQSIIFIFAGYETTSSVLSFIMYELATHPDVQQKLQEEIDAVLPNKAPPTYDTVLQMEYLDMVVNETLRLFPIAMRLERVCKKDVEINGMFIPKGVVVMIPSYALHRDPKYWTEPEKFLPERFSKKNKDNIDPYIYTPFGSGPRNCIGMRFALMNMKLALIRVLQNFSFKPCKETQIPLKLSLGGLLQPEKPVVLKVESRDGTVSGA
Procedure, shortened: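 Luminescent readout of luciferin produced by CYP3A4 (20 nM) dealkylation of Luciferin-PPXE, 25 uM (its KM). NADPH-driven reaction ran 60 min at RT after 10 min compound preincubation; data scaled to 57 uM ketoconazole as 100% inhibition.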

[2] = Confirmation and Secondary Assay for Modulators of Hemoglobin Beta Chain Splicing at IVS2 654 locus (AID 910);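 further: per-well total GFP intensity by laser scanning cytometry after 2-day treatment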
Procedure, shortened: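 HeLa cells stably carrying EGFP interrupted by mutant beta-globin IVS2-654 intron (CMV-driven) were treated with compound for 2 days at 37C; corrected splicing was scored as total peak GFP intensity per well (488 nm excitation, 500-520 nm emission).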

[3] = Confirmation and Secondary Assay for Modulators of Hemoglobin Beta Chain Splicing at IVS2 705 locus (AID 930);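 further: HeLa cells stably expressing the EGFP-705 splicing reporter; GFP fluorescence per well restored by corrected splicing of the IVS2-705 intron in EGFP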
Procedure, shortened: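 First, HeLa EGFP-705 cells are seeded at 500/well in Optimem with 2% FCS and left overnight. Next, compound or DMSO is added for 2 days. Finally wells are laser-scanned and total peak GFP intensity scored.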

[4] = qHTS Assay for Lipid Storage Modulators (AID 1519; calls by dose curve); settings: Drosophila S3 cells, BODIPY lipid droplet/cell ratio, laser cytometry, cells loaded with oleic acid; for activity change, negative = inhibition: at 57.5 µM (top of the series)
Procedure, shortened: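 Cells seeded at 5,000 per well were treated with compounds over a concentration series and loaded with oleic acid (400 uM, as added). Lipid droplet fluorescence (488 nm excitation, 500-530 nm channel) was read by laser-scanning cytometry and normalized to 20 uM Triacsin C.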

[5] = target: Ubiquitin carboxyl-terminal hydrolase 1 (Homo sapiens) (UniProt O94782); assay: Inhibitors of USP1/UAF1: Pilot qHTS (AID 504865); further: nearly all actives have a fitted effect of over 35% in size; further: potency means the concentration at half of the fitted maximal effect;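 on activity change, negative = inhibition: rhodamine fluorescence freed from ubiquitin-rhodamine substrate followed over time; top concentration of the series differs between compounds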
Ubiquitin carboxyl-terminal hydrolase 1 (Homo sapiens), sequence (O94782 whole entry, looked up): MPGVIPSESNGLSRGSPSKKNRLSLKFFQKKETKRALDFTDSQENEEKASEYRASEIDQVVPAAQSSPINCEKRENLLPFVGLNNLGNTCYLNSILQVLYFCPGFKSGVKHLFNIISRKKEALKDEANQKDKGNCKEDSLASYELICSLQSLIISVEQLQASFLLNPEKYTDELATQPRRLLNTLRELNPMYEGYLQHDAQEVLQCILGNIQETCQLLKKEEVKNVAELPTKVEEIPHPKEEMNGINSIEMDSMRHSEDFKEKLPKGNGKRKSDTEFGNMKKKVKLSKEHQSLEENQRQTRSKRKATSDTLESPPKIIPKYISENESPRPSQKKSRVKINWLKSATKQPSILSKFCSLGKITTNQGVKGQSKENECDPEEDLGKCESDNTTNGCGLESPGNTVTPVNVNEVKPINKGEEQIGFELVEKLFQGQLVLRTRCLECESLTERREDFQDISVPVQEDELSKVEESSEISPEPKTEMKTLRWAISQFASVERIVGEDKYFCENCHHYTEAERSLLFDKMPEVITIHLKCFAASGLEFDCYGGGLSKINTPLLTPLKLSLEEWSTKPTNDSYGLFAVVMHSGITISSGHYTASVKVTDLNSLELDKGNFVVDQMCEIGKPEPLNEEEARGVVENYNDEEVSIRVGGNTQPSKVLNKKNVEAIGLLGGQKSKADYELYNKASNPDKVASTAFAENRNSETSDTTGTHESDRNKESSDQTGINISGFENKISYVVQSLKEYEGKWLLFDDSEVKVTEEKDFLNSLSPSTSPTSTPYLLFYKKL
Procedure, shortened: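 Enzyme-free wells gave the negative control, while test wells held 1nM USP1/UAF1 preincubated with compound for 15 min at room temperature. Ub-Rho at 150nM final started the reaction, and fluorescence at 480/540 nm was recorded kinetically.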

[6] = target: Cytochrome P450 3A4 (Homo sapiens) (UniProt P08684); assay: qHTS Assay for Activators of Cytochrome P450 3A4 (AID 885); further: nearly all actives have a fitted effect of over 65% in size
Procedure, shortened: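 Using 20nM recombinant human CYP3A4 in potassium phosphate (200mM), substrate Luciferin-PPXE at 25uM, luminescent luciferin detection followed a 60-min RT NADPH reaction; data scaled to 57 uM ketoconazole.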

[7] = measured here: cell count channel max response
[8] = measured here: lipid channel max response

Row | Compound | Potency [1] | Potency [2] | Potency [3] | activity change, negative = inhibition [4] | max response [4, 7] [%] | max response [4, 8] [%] | Potency [5] | Potency [6]
1 | COc1cc(O)c(C(=O)O)c(O)c1 | inactive | inactive | inactive | 4.12% (inactive) | 1.93 | 6.74 | inactive | –
2 | COc1ccc(/C=C/c2cc(O)cc(O[C@H]3OC(CO)C(O)C(O)C3O)c2)cc1 (stereo partly specified) | inactive | inactive | inactive | 8.33% (inactive) | 12.8 | 23 | inactive | –
3 | COc1ccc(C2OC3C(CO)OC(n4cnc5c(=O)[nH]c(N)nc54)C3O2)cc1 (stereo unspecified) | inactive | inactive | inactive | 1.28% (inactive) | 11.1 | 13.1 | inactive | –
4 | O=c1[nH]c(=O)c2nc(Br)n(C3OC(CO)C(O)C3O)c2[nH]1 (stereo unspecified) | inactive | – | inactive | 6.72% (inactive) | 5.7 | 13 | inactive | –
5 | O=c1[nH]cnc2c1nc(Cl)n2C1OC(CO)C(O)C1O (stereo unspecified) | inactive | inactive | inactive | 3.67% (inactive) | 5.38 | 10.4 | inactive | –
6 | O=C(/C=C/C(=O)Oc1ccccc1C(=O)O)Oc1ccccc1C(=O)O | inactive | inactive | inactive | 7.98% (inactive) | 4.07 | 13.2 | inactive | –
7 | CN(C)CC/C=C1/c2ccccc2COc2ccccc21 | inactive | inactive | inactive | 0.286% (inactive) | 3.97 | 10.6 | inactive | –
8 | C=C1CCC(O)C/C1=C/C=C1\CCC[C@@]2(C)C(C(C)/C=C/C(C)C(C)C)CC[C@@H]12 (stereo partly specified) | inactive | inactive | inactive | 14.3% (inactive) | 33.4 | 55.4 | inactive | –
9 | CC(=O)Oc1ccc2c(c1)CCC1C2CC[C@]2(C)C(=O)CCC12 (stereo partly specified) | inactive | inactive | inactive | -6.33% (inactive) | -13.1 | -17.8 | inactive | –
10 | O=C(NCO)c1cccnc1 | inactive | inactive | inactive | 5.95% (inactive) | 14.8 | 25.7 | inactive | –
11 | CC(=O)OCC(=O)C1CCC2C3CC=C4CC(O)CC[C@@]4(C)C3CC[C@]12C (stereo partly specified) | inactive | inactive | inactive | 8.84% (inactive) | 22.6 | 38.3 | inactive | –
12 | O=c1cc(-c2ccccc2)oc2cc(O)c(O)cc12 | inactive | inactive | inactive | -1.09% (inactive) | -7.11 | -6.23 | inactive | –
13 | COc1ccc(-c2oc3c(CC=C(C)C)c(O[C@H]4OC(CO)C(O)C(O)C4O)cc(O)c3c(=O)c2O[C@@H]2OC(C)C(O)C(O)C2O)cc1 (stereo partly specified) | inactive | inactive | inactive | 3.91% (inactive) | 22 | 29.5 | inactive | –
14 | NC(=O)c1ccc[n+]([C@@H]2OC(COP(=O)([O-])OP(=O)(O)OCC3OC(n4cnc5c(N)ncnc54)C(OP(=O)(O)O)C3O)C(O)C2O)c1 (stereo partly specified) | inactive | inactive | inactive | 5.09% (inactive) | 9.14 | 18.1 | inactive | –
15 | O=C(/C=C/c1ccc(O)c(O)c1)O[C@H]1C[C@@](O)(C(=O)O)CC(O)C1O (stereo partly specified) | inactive | inactive | inactive | 12.5% (inactive) | 13.7 | 29.5 | inactive | –
16 | NC(=O)NCC(N)C(=O)O (stereo unspecified) | inactive | inactive | inactive | 2.49% (inactive) | 3.72 | 6.05 | inactive | –
17 | CC(=O)OC1CC[C@@]2(C)C(CC[C@@]3(C)C2CC=C2C4CC(C)(C)CC[C@]4(C)CC[C@@]23C)C1(C)C (stereo partly specified) | inactive | inactive | inactive | 4.64% (inactive) | 6.83 | 14 | inactive | –
18 | C=CCSCC=C | inactive | inactive | inactive | 6.16% (inactive) | -10.4 | -1.96 | inactive | –
19 | CCOc1ccc(C(=O)c2ccc(O)c(O)c2O)cc1 | inactive | inactive | inactive | 4.84% (inactive) | -5.66 | -2.36 | inactive | –
20 | Cc1ccc2c(c1)CC[C@H]1CC(=O)CC[C@@]21C | 15.8 µM (active) | – | inactive | 2.54% (inactive) | -2.47 | 1.9 | inactive | –
21 | C=C(C)C1COc2cc3oc(=O)ccc3cc2O1 (stereo unspecified) | inactive | inactive | inactive | 14.3% (inactive) | 12.5 | 28.8 | inactive | –
22 | C[C@@]12CCC3c4ccc(OS(=O)(=O)O)cc4CCC3C1CCC2O (stereo partly specified) | inactive | inactive | inactive | 4.64% (inactive) | 6.41 | 9.99 | inactive | –
23 | CCCCCC1C(=O)CCC1CC(=O)OC (stereo unspecified) | inactive | – | inactive | 7.58% (inactive) | 6.16 | 16 | inactive | –
24 | COc1ccc(-c2cc(=O)c3c(O)cc(O[C@@H]4OC(COC5OC(C)C(O)C(O)[C@@H]5O)C(O)C(O)C4O)cc3o2)cc1 (stereo partly specified) | inactive | – | inactive | 5.1% (inactive) | -4.97 | 1.77 | inactive | –
25 | CC(=O)OC1CC2C(C)(C)C(O)C=C[C@@]2(C)C2CC[C@@]3(C)C(c4ccoc4)OC(=O)C4OC43[C@]12C (stereo partly specified) | – | inactive | inactive | 8.59% (inactive) | 21.3 | 29.9 | inactive | inactive
26 | CCCC1OC2CC3C4CCC5=CC(=O)C=CC5(C)C4C(O)CC3(C)[C@]2(C(=O)CO)O1 (stereo partly specified) | – | inactive | inactive | 8.38% (inactive) | 24.3 | 37.9 | inactive | inactive

Row | Compound | Potency [1] | Potency [2] | Potency [3] | activity change, negative = inhibition [4] | max response [4, 7] [%] | max response [4, 8] [%] | Potency [5] | Potency [6]
27 | Oc1ccc(C2Oc3cc(O)cc(O)c3CC2O)cc1 (stereo unspecified) | – | inactive | inactive | 14.6% (inactive) | -6.15 | 20.5 | inactive | inactive
28 | CC1(C)C=Cc2cc3ccc(=O)oc3cc2O1 | inactive | – | inactive | 11.6% (inactive) | -4.2 | 7.43 | inactive | –
29 | CCCCN1CCCCC1C(=O)Nc1c(C)cccc1C (stereo unspecified) | – | inactive | inactive | 7.02% (inactive) | 11.8 | 21.2 | inactive | inactive
30 | CC(=O)OC1CC(OC(C)=O)[C@]2(C)C(CC(=O)[C@]3(C)C2CC[C@@]2(C)C(C(=O)O)OC(=O)C4OC423)C1(C)C (stereo partly specified) | – | inactive | inactive | 3.41% (inactive) | 10.8 | 15.4 | inactive | inactive
31 | COC(=O)/C(=C1\OC(=O)C(c2ccccc2)C1=O)c1ccccc1 (stereo unspecified) | – | inactive | inactive | 5.87% (inactive) | 11.1 | 17.7 | inactive | inactive
32 | COc1cc(OC)c(C(C)=O)c(O)c1C | – | inactive | inactive | 17% (inactive) | 5.25 | 27.6 | inactive | inactive
33 | COc1ccc(-c2cc(=O)c3c(O)c(OC)c(OC)c(OC)c3o2)cc1OC | – | inactive | inactive | -11% (inactive) | -6.36 | -17.8 | inactive | inactive
34 | CCOC(=O)c1c(C)cc(O)c(C=O)c1O | – | inactive | inactive | 7.6% (inactive) | -4.41 | 3.24 | inactive | inactive
35 | CC1(C)CC2C1CCC1(C)OC1CCC2(C)O (stereo unspecified) | – | inactive | inactive | -2.16% (inactive) | -0.415 | 2.87 | inactive | inactive
36 | CC(=O)OC1CC2C(C)(C)C(=O)[C@@H]3OC3[C@@]2(C)C2CC[C@]3(C)C(=CC(=O)OC3c3ccoc3)[C@]12C (stereo partly specified) | – | inactive | inactive | 2.11% (inactive) | 18.2 | 25.7 | inactive | inactive
37 | COc1cccc(O)c1O | – | inactive | inactive | 7.71% (inactive) | 9.09 | 20.7 | inactive | inactive
38 | COC(=O)c1cc(OC)c(=O)c2c(OC)c(OC)ccc2c1 | – | inactive | inactive | 6.06% (inactive) | -2.75 | 7.78 | inactive | inactive
39 | COc1cc(NS(C)(=O)=O)ccc1Cc1c2ccccc2nc2ccccc12 | inactive | – | inactive | 4.8% (inactive) | 13 | 21.3 | inactive | –
40 | CC1CC2C3CCC4=CC(=O)C=C[C@]4(C)[C@@]3(Cl)C(O)C[C@]2(C)C1(OC(=O)c1ccco1)C(=O)CCl (stereo partly specified) | – | inactive | inactive | 12.6% (inactive) | -6.79 | 6.32 | inactive | inactive
41 | COc1cc(-c2cc(=O)c3c(O)c(OC)c(OC)c(OC)c3o2)cc(OC)c1OC | – | inactive | inactive | 0.715% (inactive) | 5.14 | 8.84 | inactive | inactive
42 | COc1ccc(-c2coc3c(O)c(OC)ccc3c2=O)cc1 | – | inactive | inactive | 2.6% (inactive) | 25.3 | 28.5 | inactive | inactive
43 | COc1cc(-c2oc3cc(O)ccc3c(=O)c2O)ccc1O | – | inactive | inactive | -2.65% (inactive) | -22.8 | -26.5 | inactive | inactive
44 | CC1(C)CC2C1CCC1(C)OC2(C)CCC1O (stereo unspecified) | – | inactive | inactive | 2.02% (inactive) | 12.1 | 15.9 | inactive | inactive
45 | CC1(C)CC23C(=O)CCC(O)C2(C)CCC13 (stereo unspecified) | – | inactive | inactive | 0.112% (inactive) | 8.4 | 10.8 | inactive | inactive
46 | Cc1cc(O)c(C=O)c(O)c1C(=O)O | – | inactive | inactive | 3.98% (inactive) | 6.58 | 11.5 | inactive | inactive
47 | O=C(NC1CCCCC1)NC1CCCCC1 | – | inactive | inactive | 9.61% (inactive) | 16.8 | 30.7 | inactive | inactive
48 | COc1ccc(-c2oc3cc(O[C@@H]4OC(CO)C(O)C(O)C4O)c(OC)c(O)c3c(=O)c2OC)cc1O (stereo partly specified) | – | inactive | inactive | 2.95% (inactive) | -7.2 | -6.13 | inactive | inactive
49 | COC(=O)c1c(C)cc(OC)cc1O | – | inactive | inactive | 8.17% (inactive) | 10 | 23.5 | inactive | inactive
50 | CC(C)=CCc1c(O)cc2oc(C)cc(=O)c2c1O | – | inactive | inactive | 2.12% (inactive) | -3.81 | -0.981 | inactive | inactive
51 | COC1=CC(=O)C(C(=O)c2ccccc2)=CC1=O | – | inactive | inactive | 9.22% (inactive) | 13.1 | 25.8 | 25.1 µM (active) | inactive

From PubChem BioAssay (NCATS)
